Hit rate of the full screen: of about 360,000 compounds, about 1,300 (0.36%) were called active. No stated cut-off is given here; in the data, active means inhibition above about 34% (passing the limit was not always enough); inactive means the rest. The entries come from a sample that favours actives as a whole.
These compounds were tested against C-X-C chemokine receptor type 6 (Homo sapiens) (UniProt O00574) (assay: CXCR6 receptor inhibitors, primary screen, cell-based, beta-arrestin, luminescence, CHO-K1 PathHunter, 1536-well (AID 602244;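 further: antagonist mode with CXCL16 agonist at 10 nM final; 0% = 10 nM CXCL16 with DMSO and 100% = unstimulated wells without agonist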)). Details: at 20 µM, stronger effect = higher value.
Chain of C-X-C chemokine receptor type 6 (Homo sapiens) (O00574 whole entry, looked up): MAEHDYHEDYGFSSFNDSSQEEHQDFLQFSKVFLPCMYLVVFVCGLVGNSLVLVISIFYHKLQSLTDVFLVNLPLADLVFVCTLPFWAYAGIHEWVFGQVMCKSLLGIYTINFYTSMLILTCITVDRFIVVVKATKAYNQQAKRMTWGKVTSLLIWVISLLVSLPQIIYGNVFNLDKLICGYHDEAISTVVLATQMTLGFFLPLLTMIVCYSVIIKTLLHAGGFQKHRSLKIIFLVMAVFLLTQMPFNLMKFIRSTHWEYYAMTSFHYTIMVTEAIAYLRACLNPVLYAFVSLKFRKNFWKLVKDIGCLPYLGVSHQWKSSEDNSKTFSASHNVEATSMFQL

inhibition, inactive:
O=C(NNC(=S)NCCCN1CCOCC1)c1ccncc1 3.2%, CC(=O)N1Cc2ccccc2CC1C(=O)O (stereo unspecified) 8%, CSCCC(NC(=O)COc1ccccc1)C(=O)OCCOc1ccc(Br)cc1 (stereo unspecified) 2.8%, CCCCN(C)CCNC(=O)CSCc1ccc(C)cc1 2.3%, CN(CCCC(=O)Nc1nccs1)S(=O)(=O)c1ccc(Cl)cc1 0.8%, CC1(C(=O)NCCc2c[nH]c3ccccc23)C=CC2(CCCCC2)N1C(=O)c1ccccc1 (stereo unspecified) -1.9%, CN(CCc1ccccc1)C(=O)c1cccc(NC(=O)Cc2ccc([N+](=O)[O-])cc2)c1 -6.9%, Cc1oc2cc([N+](=O)[O-])c(O)c([N+](=O)[O-])c2c1C(=O)c1ccc(Br)cc1 25.7%, CCc1noc(C)c1C(=O)N1CCCSC1=Nc1ccccc1OC -1.3%, CCc1cc2c(=O)n(-c3ccccc3)c(SCC(=O)O)nc2s1 -2%, CCCCCOC(=O)c1ccc(N2C(=O)C3C4C=CC(C4)C3C2=O)cc1 (stereo unspecified) 4.9%, O=C(COc1cccc2c1CCNC2=O)NC1CCCCC1 -2.3%, O=S(N1CCCCCC1)C12CC3CC(CC(C3)C1)C2 (stereo unspecified) -6.4%, Cc1ccc2c(c1)N(CC(=O)NCCc1ccc(Cl)cc1)C(=O)c1cccnc1O2 -3.1%, CCCNC(=O)c1cc(C2CCCN(C(=O)c3ccc4c(c3)CCO4)C2)on1 (stereo unspecified) -0.8%, CCCNC(=O)C1(C)CCN(C(=O)c2cc(F)ccc2C)C1 (stereo unspecified) 0.9%, CC(CC(=O)Nc1ccc(F)cc1F)S(=O)(=O)c1ccc2c(c1)NC(=O)CO2 (stereo unspecified) 6.2%, CCCCS(=O)c1snnc1C (stereo unspecified) -4.7%, CCCCn1c(N)c(N(CC(C)C)C(=O)c2cccc(S(=O)(=O)N3CCN(C(C)=O)CC3)c2)c(=O)[nH]c1=O 1.2%, COc1cc(SC#N)ccc1N=Cc1c(C)[nH]n(-c2ccc(C)cc2)c1=O -2%, CC1CN(CC(=O)NC(C)c2ccccc2)CC(C)O1 (stereo unspecified) 4.8%, COc1ccc(C(O)c2nc(-c3ccc(OC)nc3)cs2)cc1 (stereo unspecified) -1.3%, Cc1cc(C(=O)OCC(=O)Nc2ccccc2Cl)c(C)o1 -6.7%, CC(=O)N1c2ccc(S(=O)(=O)N3CCCC(C(=O)Nc4cccc(F)c4)C3)cc2CC1C (stereo unspecified) -11.7%, COc1ccc(NC(=O)C2Cc3c(-c4ccc5c(c4)OCO5)ccnc3O2)cn1 (stereo unspecified) -3.9%, O=C(Cn1ncc2c3ccccc3n(Cc3ccccc3)c2c1=O)NCCCN1CCOCC1 8.7%, O=C1CCCN1C(=O)COc1ccc([N+](=O)[O-])cc1 -0.7%, CSCCC(NC(=O)COc1ccccc1)C(=O)OCc1ccc(Cl)cc1 (stereo unspecified) 2.7%, Nc1nnc(C2CCCC2)s1 -3.7%, CC(Oc1cccc(Cl)c1)C(=O)Nc1ccc(S(=O)(=O)Nc2ncccn2)cc1 (stereo unspecified) -1.1%, Cc1ccc(C(=O)NC2CCN(C(=O)Nc3ccc(F)cc3)CC2)cc1 -6%, CC(=O)c1cc(NC(=O)c2ccccc2)c(=O)oc1/C=C/N(C)C 9.9%, COc1cccc(NCCC(=O)c2cccc([N+](=O)[O-])c2)c1 2.4%, O=[N+]([O-])c1ccccc1N/N=C1\CCc2ccccc21 2.8%, CCCc1cc(=O)oc2c(C)c(OC(C)C(=O)NCC(O)c3ccccc3)ccc12 (stereo unspecified) 2.9%, COc1ccc(C2NC(=O)C(=O)/C2=C(\O)c2ccc(Cl)cc2)cc1OC (stereo unspecified) 0.4%, O=C(O)c1ccc(NN=CC2=C(N3CCOCC3)/C(=C/c3ccccc3)CC2)cc1 -2.9%, Cc1cccc(NC(=O)Cn2cc(C(=O)c3ccco3)c3ccccc32)c1 4.5%, CC(C)c1c(O)nc(SCCOc2ccc(Cl)cc2)[nH]c1=O 7.1%, COc1cc(NC(=O)C2CCN(c3cnccn3)CC2)cc(OC)c1 -10.3%, CC(=O)N1CCc2c(sc(NC(=O)CCS(=O)(=O)c3ccc(C)cc3)c2C(N)=O)C1 8.6%, CCOC(=O)C(=Cc1ccccc1)C(=O)c1ccccc1 24%, COCCN(C(=S)Nc1cccc(Cl)c1C)C(C)c1ccco1 (stereo unspecified) 3.3%, O=C1c2ccccc2NC(c2ccccc2O)N1NS(=O)(=O)c1ccccc1 (stereo unspecified) -0.7%, C/C(=N/NC(=O)CCc1ccccc1)c1ccco1 -3.6%, CCN1CCN(c2ccc(S(=O)(=O)N3CCCCC3)cc2NC(=O)c2cccc(NC(C)=O)c2)CC1 1.9%, COc1cccc(NC(=O)C(=O)c2cn(CC(=O)N3CCOCC3)c3ccccc23)c1 6%, Cc1ccc(C23CC4CC(CC(C(=O)NCC(=O)O)(C4)C2)C3)cc1 1.5%, Cc1cccc(C(=O)Nc2ccc(Oc3cnccn3)cc2)c1 1.5%, O=C(NCCc1ccccc1)c1ccc(NC2=NC3CS(=O)(=O)CC3S2)cc1 (stereo unspecified) 0%

inhibition, active:
Cc1cccc(CS(=O)(=O)c2ncc(Cl)c(C(=O)Nc3ccc(F)cc3)n2)c1 57%, CSCCC(NC(=O)COc1ccccc1)C(=O)OCC(=O)c1cc2ccccc2o1 (stereo unspecified) 37.7%, COC(=O)/C=C\C(=O)Nc1cccc([N+](=O)[O-])c1 74.8%, O=C1/C(=C\c2ccc([N+](=O)[O-])cc2)CS(=O)(=O)C/C1=C/c1ccc([N+](=O)[O-])cc1 96.9%, O=C1C(Cl)=C(Oc2ccccc2)C(=O)c2ccccc21 104%, O=C1C=CC(=O)N1c1ccc(N2CCCCC2)cc1 74.7%, CCCCCCCCCCOC(=O)C[N+](C)(C)CC1CCCCC1O (stereo unspecified) 57.1%, O=C1Nc2ccc(Br)cc2/C1=N/N=C/C1=C(N2CCOCC2)C(=C\c2ccccc2)/CC1 41.2%, CCOCCCN1C(=O)C2C(C(=O)Nc3ccc(OCC)cc3)C3C=CC2(O3)C1C(=O)NC1CCCCC1 (stereo unspecified) 74.4%, CCN(CC)CCn1c(N)c(S(=O)(=O)c2ccccc2)c2nc3ccccc3nc21 45.9%, COc1ccc2c(c1)c(=Cc1ccc(N(C)C)cc1)c1cc(-c3ccccc3)[n+](C)n12 39.6%
